Compounds with a hit are over-represented: about 3.8% of the library has one in this group of screens.
ADAM17 inh: inhibitors of human ADAM17; hit rate 0.83% among 370,000; recombinant ADAM17, EDANS/DABCYL FRET peptide cleavage; inhibition, % at 6.95 µM; P78536; AID 720648;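 active = inhibition above the mean of compounds lying between control limits plus 3 SD, set per campaign, cut at about 8.5% in these data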;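 also: 0% = DMSO-only wells as the low control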
rRNA inh HTS: selective bacterial rRNA inhibition in E. coli; E. coli WT GFP vs humanized-ribosome RFP mutants, fluorescence, 24 h; active compounds read low; DMSO median 0, no signal -100; GFP signal change (wild-type ribosome), % (concentration not given with the values); hit rate 1.6% among 350,000;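 active = significant combined selectivity score with lowered wild-type GFP, culture density cut under 30%, mutant RFP and density less affected; inactive = any of these conditions unmet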
FGF22 binding: shifts melting point of recombinant human FGF22. recombinant FGF22 thermal shift, SYPRO orange fluorescence; percent of sucrose octasulfate shift, DMSO zero. activity (Tm shift, normalised), % at 9.99 µM. hit rate 1.5% among 340,000. AID 651658;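 active = mean Tm shift, scaled 0 neutral to 100 positive control, at about 1.3% or above, every replicate too, limit read from the data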
Target sequence (Q9HCT0 whole entry, looked up): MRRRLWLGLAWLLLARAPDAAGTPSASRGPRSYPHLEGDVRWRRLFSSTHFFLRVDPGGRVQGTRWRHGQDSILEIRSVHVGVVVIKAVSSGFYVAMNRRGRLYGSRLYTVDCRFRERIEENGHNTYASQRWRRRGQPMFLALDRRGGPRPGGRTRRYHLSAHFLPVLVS
ADAM10 inh: inhibitors of human ADAM10. O14672. recombinant ADAM10, EDANS/DABCYL FRET peptide cleavage, 3 h. inhibition, % at 7 µM. hit rate 0.62% among 370,000;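 active = inhibition above a per-campaign cutoff equal to the mean of compounds falling between control-based bounds plus 3 SD, cut at about 20% in these data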;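 also: 0% = DMSO wells while the 100% control is not disclosed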
KLK7 zymogen act: proKLK7 (human) activation, primary screen; P49862; purified proKLK7, EDANS-DABCYL substrate fluorescence; 100% is mature enzyme control, 0% vehicle; activation, % at 7 µM; hit rate 0.9% among 370,000; AID 652039;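 active = activation above the mean of all tested compounds plus 3 SD, computed per campaign excluding outliers beyond control limits, cut at about 13% in these data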
Target sequence (P49862 whole entry, looked up): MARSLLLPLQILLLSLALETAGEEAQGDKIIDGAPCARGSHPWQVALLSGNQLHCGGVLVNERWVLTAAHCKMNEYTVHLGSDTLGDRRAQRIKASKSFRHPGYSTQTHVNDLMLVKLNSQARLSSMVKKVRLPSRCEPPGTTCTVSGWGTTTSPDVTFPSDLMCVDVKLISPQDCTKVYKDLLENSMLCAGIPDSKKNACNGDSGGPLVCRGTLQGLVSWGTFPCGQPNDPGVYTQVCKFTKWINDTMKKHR
* marks the source's active call; other numbers are inactive results; i = inactive; x = not tested or not shown.

SMILES	ADAM17 inh	rRNA inh HTS	FGF22 binding	ADAM10 inh	KLK7 zymogen act
CC1CC(Nc2ccccc2)c2ccccc2N1C(=O)c1ccco1 (stereo unspecified)	-1	-28*	0	-2	0
CNC(=O)/C(C#N)=C/c1ccc(-c2nc3ccccc3s2)o1	-9	14	0	-15	3
O=S(=O)(Cc1cc(NCc2ccccc2)nc(-c2ccccn2)n1)c1ccccc1	0	-39*	1	-5	1
O=C(C1CC1)N1CCCCN2[C@H](CO)[C@H](c3ccc(C#CC4(O)CCCC4)cc3)[C@H]2C1	x	x	0	x	x
N#C/C(=C/c1ccc(OCc2ccc(C(=O)O)cc2)c(Br)c1)c1cccc(F)c1	-2	-27*	x	0	0
Cc1cc(NC(=S)Nc2ccccc2)ccc1Br	-2	-30	0	-4	0
C[C@@H]1CCCCO[C@@H](CN(C)S(=O)(=O)c2cccs2)[C@H](C)CN([C@@H](C)CO)C(=O)c2cc(NC(=O)Nc3ccc(C(F)(F)F)cc3)ccc2O1	x	3	0	x	x
COc1ccc2c(CC(=O)N[C@@H](Cc3ccccc3)C(=O)O)cc(=O)oc2c1C	-442	10	0	i	6
O=C(CCl)Nc1cccc(Oc2ccccc2)c1	-3	-26*	43*	4	0
CC(=O)Nc1ccc(NC(=O)C2CCN(S(=O)(=O)c3ccc4c(c3)OCCO4)CC2)cc1	-4	15	0	-15	0
CCOC(=O)c1cccc(NC(=O)Nc2ccc(OCC)cc2)c1	0	18	43*	3	0
CCOC(=O)c1cccc(S(=O)(=O)N(CCO)Cc2cc3cc(OC)ccc3[nH]c2=O)c1	x	-18*	0	x	x
CCOC(=O)CC1=C(C(=O)OCC)C(c2cccnc2)C(C#N)=C(N)O1 (stereo unspecified)	-8	x	x	-17	0
COc1ccc(C(=O)NC(=S)Nc2cc3oc4ccccc4c3cc2OC)cc1	-5	11	44*	-13	0
O=C(C[C@H]1C[C@@H]2c3cc(NC(=O)Nc4ccc(F)cc4)ccc3O[C@@H]2[C@@H](CO)O1)NC1CCCCC1	x	-14	-1	x	x
C[C@@H]1CCCCO[C@H](CN(C)S(=O)(=O)c2ccccc2)[C@@H](C)CN([C@@H](C)CO)C(=O)c2cc(NC(=O)C3CCCCC3)ccc2O1	x	1	x	x	x
O=C(C[C@@H]1C[C@H]2c3cc(NC(=O)CC4CC4)ccc3O[C@H]2[C@H](CO)O1)NCc1ccc2c(c1)OCO2	x	-2	0	x	x
O=C(OCc1cn([C@@H]2C[C@H](c3ccccc3)N(Cc3cccs3)C[C@H]2O)nn1)c1ccccc1	-1	9	44*	4	0
COc1ccc(S(=O)(=O)N[C@H]2CC[C@H](CCNC(=O)Cc3ccccn3)O[C@@H]2CO)cc1	x	1	0	x	x
O=C(CN1C(=O)NC(Cc2c[nH]c3ccccc23)C1=O)Nc1ccccc1Br (stereo unspecified)	4	-6	0	-8	0
C/C(=N\NC(=O)c1cc(C)nc2ccccc12)c1ccncc1	-1	7	0	3	0
CS(=O)(=O)Nc1ccc(-c2ccc3nccn3c2)cc1	-11	13	0	-38	0
C[C@@H]1CN([C@H](C)CO)C(=O)Cc2cc(NC(=O)Nc3ccccc3)ccc2O[C@@H]1CN(C)Cc1ccc2c(c1)OCO2	4	11	0	20*	1
COc1ccc(CC(=O)OCC(=O)Nc2cc(S(=O)(=O)N3CCOCC3)ccc2N2CCCC2)cc1	0	2	43*	-9	1
O=C(c1ccccc1)N(CCO)Cc1cc2cc3c(cc2[nH]c1=O)OCCO3	-30	14	0	-88	1
SMILES	ADAM17 inh	rRNA inh HTS	FGF22 binding	ADAM10 inh	KLK7 zymogen act
COc1ccc(-c2n(CC(=O)OC3CC(C)CCC3C(C)C)c3ccccc3[n+]2C)cc1 (stereo unspecified)	-1	13	44*	9	1
O=C(/C=C\c1ccco1)Oc1cccc2cccnc12	2	0	0	-4	-1
CCS(=O)(=O)N1CC2(CN[C@H](CO)c3c2c2ccc(OC)cc2n3C)C1	x	4	x	x	x
CN(C)/N=C/c1ccc(N2CCOCC2)cc1	-6	-17*	0	1	0
O=C(CCN1CCCCC1)N[C@@H]1CC[C@H](CCn2cc(-c3ccccc3)nn2)O[C@H]1CO	x	4	0	x	x
Clc1ccc(-c2nnc(CNC3CC3)o2)cc1	2	13	43*	-5	0

From PubChem BioAssay
